# Source: PubChem (National Center for Advancing Translational Sciences (NCATS))
# Shown are actives, neighbours in structure and some others; about 2.4% of the full set was active somewhere.
# Anthrax LT inh: anthrax lethal toxin internalization inhibition. Cells, anthrax lethal toxin internalization, FRET ratio (460/530). Potency, µM (doses to about 40 µM), for the others: at the highest dose activity change, negative = inhibition, usual class: inhibitors. 70,000 compounds, 0.67% hits. AID 912; note: % is set by controls: 0 for no effect and ±100 for the full control effect; nearly all actives have a fitted effect of over 50% in size
# SmPrx2 inh: Schistosoma mansoni Prx2 inhibition | AID 448 | Potency, µM | S. mansoni Prx2 activity coupled to TGR/GSH (TGR is thioredoxin glutathione reductase), NADPH fluorescence loss, qHTS | 65,000 compounds, 0.07% hits
#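 Prx2 activity was followed as the loss of NADPH fluorescence (ex 365/em 450 nm), read every 30 sec for 8 min after H2O2 start. The enzyme mix (50 nM Prx2, 25 nM TGR, GSH, NADPH; pH 7.4 phosphate buffer) was incubated with compound for 15 min at room temperature first.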
# AmpC inh det: inhibitors of E. coli AmpC beta-lactamase with detergent | AID 584 | Potency, µM (series often up to 28.7 µM), for inactives: at the top dose activity change, negative = inhibition | purified AmpC, nitrocefin hydrolysis with detergent | 71,000 compounds, 0.09% hits | P00811; active = well fitted curve in the direction sought with a large enough effect; inconclusive = small, poorly fitted or top-dose-only effect; note: % is set by controls: 0 for no effect and ±100 for the full control effect
# Target sequence (P00811 whole entry, looked up): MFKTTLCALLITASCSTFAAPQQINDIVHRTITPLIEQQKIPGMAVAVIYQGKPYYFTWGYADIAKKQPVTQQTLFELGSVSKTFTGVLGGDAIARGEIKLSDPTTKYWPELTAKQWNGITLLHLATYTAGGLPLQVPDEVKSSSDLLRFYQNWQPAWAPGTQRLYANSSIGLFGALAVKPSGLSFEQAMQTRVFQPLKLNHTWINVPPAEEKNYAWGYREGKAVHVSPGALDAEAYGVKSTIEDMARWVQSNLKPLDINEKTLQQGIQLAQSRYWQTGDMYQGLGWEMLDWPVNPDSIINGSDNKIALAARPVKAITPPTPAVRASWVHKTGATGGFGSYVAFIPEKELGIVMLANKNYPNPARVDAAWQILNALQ
#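 E. coli AmpC (5.3 nM) in 20 mM phosphate pH 7.0 with 0.01% Triton X-100, preincubated 15 min RT with compound; nitrocefin (2 uL of 800 uM stock) hydrolysis followed by 480 nm absorbance every 20 s over 4 min.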
# AmpC nodet inh: inhibitors of E. coli AmpC beta-lactamase without detergent | P00811 | AmpC nitrocefin hydrolysis, absorbance 480 nm, no detergent | Potency, µM (highest dose often 28.7 µM), without a hit: at the top dose activity change, negative = inhibition | 71,000 compounds, 1.8% hits; note: % of control where 0% means no effect
#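 AmpC in 20 mM phosphate buffer pH 7.0 was preincubated 15 min at room temperature with compounds. Nitrocefin (800 uM stock) was then added and hydrolysis followed at 480 nm every 20 s for 4 min.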
# * hit, by the source's call; ? = inconclusive; [ ] = another dose, or the depositor's remark. Unless noted, calls come from the whole dose curve. Potency is the fitted concentration of half-maximal effect.
SMILES,Anthrax LT inh,SmPrx2 inh,AmpC inh det,AmpC nodet inh
COc1ccc(Br)cc1C1CC(=O)N2CN(C)CSC2=C1C#N (stereo not drawn),-12%,>57,13%,4µM*[single pt active]
CC(=O)OC1c2ccccc2C(=O)N1Cc1ccccc1Cl (stereo not drawn),-5%,>57,9%,4µM*[single pt active]
N#Cc1ccc(CN2CC[C@@]3(CCCN(S(=O)(=O)c4ccccc4)C3)C2)cc1,?,>57,0%,46%
CN(C)[C@@H]1C(=O)C(C(N)=O)=C(O)[C@]2(O)C(=O)C3=C(O)c4c(O)cccc4[C@@](C)(O)[C@@H]3C[C@@H]12,?,>57,-3%,-3%
COc1cc(/C=C\C(=O)CC(=O)/C=C\c2ccc(O)c(OC)c2)ccc1O,?,>57,-2%,-9%
